The nature of test [1]: HPAF-II 24hr Apoptosis Induction qHTS against the NCATS CANVASS Library (AID 1347356). In outline:
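Luminescent caspase-3/7 signal (DEVD substrate, Caspase-Glo) served as read-out, taken 15 min after reagent addition to HPAF-II cells exposed 24 h to compounds.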
In general terms: Quantitative high-throughput screening tests each substance at several concentrations.

Test [2] in a line: HEK293 18hr Apoptosis Induction qHTS against the NCATS CANVASS Library (AID 1347357). In outline: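 Caspase-3/7 luminescence (DEVD substrate, Caspase-Glo) after 18 h compound exposure of HEK293 cells, 500 cells/well; 11-point series; doxorubicin titration as control.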
Test [3] in a line: HPAF-II 12hr Apoptosis Induction qHTS against the NCATS CANVASS Library (AID 1347358). In outline: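 500 HPAF-II cells/well; cmpds 11-pt; 12 hr, 37 degrees C/5% CO2; Caspase-Glo 3/7 added, 15 min RT dark; luminescence read. Doxorubicin titration as control.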
A short description of test [4]: HPAF-II 18hr Apoptosis Induction qHTS against the NCATS CANVASS Library (AID 1347360). In outline: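 Caspase-Glo 3/7 luminescence (DEVD substrate) after 15 min RT; HPAF-II, 500 cells/well, 18 h compound exposure at 37 degrees C, qHTS series; doxorubicin control 0.1nM - 4uM.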
Test [5] is described as follows: HEK293 12hr Apoptosis Induction qHTS against the NCATS CANVASS Library (AID 1347361). In outline:
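500 HEK293 cells/well; cpds pin-transferred, 11-pt conc series; 12 h, 37 degrees C/5% CO2; Caspase-Glo 3/7 added, 15 min RT dark; luminescence.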

In test [6] the target is Luciferin 4-monooxygenase (Photinus pyralis) (UniProt P08659). Put plainly: Firefly luciferase counterscreen qHTS: Assay Interference Panel against the NCATS CANVASS Library (AID 1347363). Further: series mostly up to about 57 µM. In outline:
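Purified P. pyralis luciferase was added to compounds (11-point series) preincubated 15 min at room temperature with substrate containing 0.013 mM D-luciferin and 0.013 mM ATP; luminescence was read after 5 min.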
On the technique in general: Counterscreens check selectivity or assay interference.

Test [7] in a line: qHTS for ATAD5 Agonist screened against the NCATS CANVASS Library (AID 1347367). In short, it runs like this: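 Luminescence read-out: ATAD5-driven luciferase in stably transfected HEK 293T cells, which rises post-transcriptionally with DNA damage. Cells were exposed 16hr at 37C to test compound; a CellTiter-Fluor fluorescence read (1hr) measured viability first.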
Test [8] is described as follows: J3T Cancer Cell Toxicity qHTS against the NCATS CANVASS Library (AID 1347371). Further: potency means the concentration at half of the fitted maximal effect. In outline:
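Cells plated at 500 per well, compounds pin-transferred, plates incubated 72 hr at 37C, then CellTiterGlo added and luminescence read to measure ATP content.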

For test [9], the target named is Nuclear receptor subfamily 1 group I member 3 (Homo sapiens) (UniProt Q14994). The test can be described thus: qHTS for Constitutive Androstane Receptor (CAR) Agonist screened against the NCATS CANVASS Library (AID 1347373).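 Further: every well also contained 1.5 µM PK11195 alongside the test compound.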 In outline: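 HepG2-hCAR-CYP2B6 cells, 2500/well, attached 4hr; cpd + PK11195 1.5uM final; 24hr 37C 5% CO2. CellTiter-Fluor viability read, then ONE-Glo luminescence for CAR activation.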

A short description of test [10]: qHTS for Hypoxia signaling pathway (HIF-1) agonists against the NCATS CANVASS Library (AID 1347375). In short, it runs like this:
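ME-180 HRE-bla reporter cells; 2,000/well, 0.5% dialyzed FBS; cpd added after 5 h, 17 h 37C/5% CO2; CCF4-AM 2 h RT; FRET 460/530 nm; CellTiter-Glo viability same wells, 30 min.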

The nature of test [11]: DH5-alpha competent E. coli microbial cell viability qHTS against the NCATS CANVASS Library (AID 1347377). To be noted: outcome: dose series up to 46.1 µM unless noted. In outline:
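qHTS, 11-pt; E. coli DH5-alpha, 0.2 OD; o/n 37C/5% CO2; BacTiter-Glo, 20 min RT; luminescence.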

Test [12] is described as follows: qHTS for H2AX Agonists against the NCATS CANVASS Library (AID 1347378). Further: potency means the concentration at half of the fitted maximal effect. In short, it runs like this:
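TR-FRET readout (ex 320 nm, em 665/620 nm ratio) of phospho-H2AX (S139) in CHO-K1 lysates. Cells treated 3 hr at 37C with compound titration, 0.76% DMSO; lysis 30 min, antibody detection 24 hr at RT.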

A short description of test [13]: Inflammasome Signaling qHTS Counterscreen: IL-1-beta AlphaLISA counterscreen against the NCATS CANVASS Library (AID 1347381).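 Further: cell-free check with purified IL-1β in medium and no THP-1 cells; series mostly up to about 57 µM.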 In outline:
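Cell-free interference check: compounds added to medium spiked with 4 pg purified IL-1β. Anti-IL-1β acceptor beads (6 ug/mL) with 0.6 nM biotinylated antibody added for 1 h at RT, then streptavidin donor beads (24 ug/mL) for 30 min in the dark. AlphaLISA read at 680/615 nm.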

The nature of test [14]: Cytotoxicity qHTS for assessment of Hepg2 cells membrane integrity screened against the NCATS CANVASS Library (AID 1347387). In outline: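 qHTS, 11-pt conc. series, 0.59 nM - 46 uM final; HepG2 2000 cells/well, overnight attachment; 5 hr compound exposure 37C/5% CO2; CytoTox-ONE, 10 min RT; fluorescence ex560/em590 = LDH from damaged membranes.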
A short description of test [15]: qHTS for activators of dead-cell proteases activity screened against the NCATS CANVASS Library (AID 1347392).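 Further: luminescence from protease leaking out of membrane-damaged cells cleaving impermeant substrate; rising signal means more cytotoxicity.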 In short, it runs like this:
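HepG2 cells (2000/well) attached 18 h at 37C, then exposed 5 h to compounds (11-point qHTS). Dead-cell protease activity read as luminescence from cell-impermeant AAF-aminoluciferin substrate after 15 min at room temperature.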

Results filed as inconclusive are left out. Calls of active or inactive are those of the source. The call rests on the fitted dose curve; in most records, active means well fitted curve in the direction sought with a large enough effect; inconclusive means small, poorly fitted or top-dose-only effect, or another doubt; inactive means no such curve, though single readings can be large; an effect the other way counts as inactive or inconclusive.

Sequence of Luciferin 4-monooxygenase (Photinus pyralis) (P08659 whole entry, looked up): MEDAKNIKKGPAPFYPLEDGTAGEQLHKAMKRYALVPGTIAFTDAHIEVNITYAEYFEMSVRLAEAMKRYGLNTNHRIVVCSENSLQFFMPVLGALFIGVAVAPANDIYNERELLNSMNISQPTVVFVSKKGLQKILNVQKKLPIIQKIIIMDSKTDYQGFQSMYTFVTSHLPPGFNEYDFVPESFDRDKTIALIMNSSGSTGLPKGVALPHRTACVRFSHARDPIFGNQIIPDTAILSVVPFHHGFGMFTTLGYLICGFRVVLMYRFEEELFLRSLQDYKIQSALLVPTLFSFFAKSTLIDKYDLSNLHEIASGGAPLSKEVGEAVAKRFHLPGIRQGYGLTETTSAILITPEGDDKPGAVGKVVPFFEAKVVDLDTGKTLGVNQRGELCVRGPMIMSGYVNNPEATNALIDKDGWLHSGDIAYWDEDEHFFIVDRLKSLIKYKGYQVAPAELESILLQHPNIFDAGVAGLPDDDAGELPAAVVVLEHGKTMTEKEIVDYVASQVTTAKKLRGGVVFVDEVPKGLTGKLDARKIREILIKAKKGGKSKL
Sequence of Nuclear receptor subfamily 1 group I member 3 (Homo sapiens) (Q14994 whole entry, looked up): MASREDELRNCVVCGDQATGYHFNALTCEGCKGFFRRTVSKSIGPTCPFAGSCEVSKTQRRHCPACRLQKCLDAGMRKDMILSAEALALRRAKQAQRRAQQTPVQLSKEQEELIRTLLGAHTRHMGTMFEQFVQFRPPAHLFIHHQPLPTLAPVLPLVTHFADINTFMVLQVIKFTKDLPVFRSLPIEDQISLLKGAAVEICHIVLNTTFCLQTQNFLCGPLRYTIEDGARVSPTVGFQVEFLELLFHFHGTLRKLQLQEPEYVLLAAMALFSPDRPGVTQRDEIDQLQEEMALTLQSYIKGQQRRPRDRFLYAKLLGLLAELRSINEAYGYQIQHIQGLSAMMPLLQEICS

Turning to `C[C@]12CC(O)C3[C@@H](CCC4C[C@@H](O)CC[C@@]43CO)[C@@]1(O)CC[C@@H]2C1=CC(=O)OC1` (some centres undefined), the molecule was called inactive in [1], in test [2], in [3], in [4], in test [5] and in [10]. Besides, the call in [11], in test [13], in test [14] and in test [15] was inactive. Further, the Potency result in test [6], in test [7], in [9] and in test [12] was “inactive” in each case. In test [8], the Potency was 14.8 µM (active).
For `C/C=C1/CN2C3CC1C1=CCC(=O)N4c5ccccc5[C@@]3(C[C@@H]2C2=C[C@H]3C5CC6N(CC[C@@]67c6ccccc6N(C2=O)[C@@H]37)C/C5=C/C)[C@H]14` (some centres undefined), the molecule was classed as inactive in test [1], in test [3], in test [4], in test [10], in [13] and in test [14]. Moreover, in [15], the outcome was inactive. The Potency entry in [6], in test [7] and in test [9] was “inactive” each time. Further, the Potency in [8] was 23.5 µM (active).
`C1=C2CCCN[C@H]2C2CC1[C@H]1CCCCN1C2` (some centres undefined): the molecule was classed as inactive in test [1], in test [2], in test [3], in test [4], in [5] and in test [10]. Moreover, the call in test [11], in [13], in test [14] and in [15] was inactive. Further, the Potency result in test [6], in test [7], in test [8], in test [9] and in test [12] was “inactive” in each case.
In the case of `CC[C@@H]1CN2CCC3(Nc4cccc(OC)c4C3=O)[C@@H]2C[C@@H]1/C(=C\OC)C(=O)OC` (some centres undefined), the call in test [1], in test [2], in [3], in [4], in test [5] and in [10] was inactive. For the same molecule, the result in [11], in [13], in test [14] and in test [15] was inactive. The Potency result in test [6], in test [7], in test [8], in test [9] and in test [12] was “inactive” in each case.
On to `C=C[C@]12C=CCN3CC[C@@]4(c5ccccc5NC(=O)[C@@H]4C1)[C@@H]32`, for which the molecule was called inactive in test [1], in test [2], in test [3], in [4], in test [5] and in [10]. In addition, the molecule was called inactive in [11], in [13], in [14] and in test [15]. Besides, the Potency result in [6], in [7], in test [8], in test [9] and in [12] was “inactive” each time.
In the case of `CO[C@H]1C[C@H](O[C@H]2[C@@H](O)C[C@H](O[C@H]3CC[C@]4(C=O)[C@H]5CC[C@]6(C)C(C7=CC(=O)OC7)CC[C@]6(O)[C@@H]5CC[C@]4(O)C3)O[C@@H]2C)O[C@H](C)[C@H]1O[C@H]1C[C@@H](OC)[C@@H](O[C@@H]2O[C@H](CO)[C@@H](O)[C@H](O)[C@H]2O)[C@@H](C)O1` (some centres undefined), the molecule was classed as inactive in test [1], in [2], in [3], in test [4], in [5] and in test [10]. Besides, the outcome in test [11], in test [13], in test [14] and in test [15] was inactive. The Potency entry in [6], in [7], in [9] and in test [12] was “inactive” each time. Further, the Potency in test [8] is 0.332 µM (active).
As to `CCC(=O)N[C@@H](C[C@H](C)C(Cl)(Cl)Cl)C(=O)N1C(=O)C=C(OC)[C@@H]1C[C@H](C)C(Cl)Cl`, the molecule was called inactive in test [1], in test [2], in [3], in test [4], in test [5] and in [10]. The result in test [13], in test [14] and in test [15] was inactive. In addition, the Potency result in test [6], in [7], in test [8], in [9] and in test [12] was “inactive” in each case.
Consider `C=C[C@H]1CN2CCc3c([nH]c4cccc(OC)c34)[C@@H]2C[C@@H]1/C(=C\OC)C(=O)OC`, for which the molecule was called inactive in test [1], in [2], in test [3], in test [4], in test [5] and in test [10]. In addition, the result in [11], in [13], in [14] and in test [15] was inactive. The Potency entry in [6], in test [7], in test [8], in test [9] and in [12] was “inactive” in each case.
`CCCC[C@@H](C)/C=C1/CN2CCC[C@H]2[C@@](C)(O)[C@@H]1O`: the outcome in test [1], in [2], in test [3], in test [4], in test [5] and in [10] was inactive. Also, the result in test [11], in [13], in test [14] and in test [15] was inactive. Also, the Potency entry in test [6], in test [7], in test [8], in test [9] and in test [12] was “inactive” each time.
As for `COC1C(O)C(C)OC(OC2C(Oc3cccc4c(O)c5c(=O)oc6ccc(C)c7c(=O)oc(c34)c5c67)OC(C)C(O)C2O)C1O` (centres undefined), the call in [1], in test [2], in test [3], in test [4], in test [5] and in [11] was inactive. The call in [13], in [14] and in test [15] was inactive. For the same molecule, the Potency result in [6], in test [7] and in [9] was “inactive” throughout. The values for the Potency in test [8] and in test [12] were 23.5 µM (active) and 27.3 µM (active), respectively.

Values taken from PubChem BioAssay (NCATS).
